# Measurements from PubChem BioAssay.
# Activity calls are given as the source filed them. Unless noted, the rule behind the calls is not given here.
# What was measured:
# [1] = compound effects on lung adenocarcinoma cell viability – A549, calcein-AM fluorescence, 48 h, basal, profiling panel (AID 1162); conditions: higher = more signal; note: test concentration not given here
# [2] = compound effects on differentiated 3T3-L1 adipocyte viability – cell-based, 3T3-L1 adipocytes, calcein-AM fluorescence, 48 h, basal, profiling panel (AID 1163); conditions: 3T3-L1 adipocytes viability, higher = more signal; note: test concentration not given here
# [3] = compound effects on hepatocellular carcinoma cell viability – HepG2, calcein-AM fluorescence, 48 h, basal, profiling panel (AID 1164); conditions: higher = more signal; note: test concentration not given here
# [4] = compound effects on multiple myeloma cell viability – MM1S, calcein-AM fluorescence, 48 h, basal, profiling panel (AID 1165); conditions: higher = more signal; note: test concentration not given here
# [5] = calcein-AM signal in unstimulated myeloma cells – cell-based, calcein-AM fluorescence, 48 h, PK04 Diversity Set, profiling panel (AID 1166); conditions: RPMI8226 myeloma viability, higher = more signal;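 note: cells grown under basal conditions without added stimulus; test concentration not given here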
# [6] = JC-1 mitochondrial signal, unstimulated HepG2 cells – cell-based, JC-1 fluorescence, 24 h, 100 nL compound, profiling panel (AID 1167); conditions: HepG2 mitochondrial potential, higher = more signal; note: test concentration not given here
# [7] = JC-1 mitochondrial signal, unstimulated adipocytes – cell-based, JC-1 fluorescence, 3T3-L1 adipocytes, 24 h, 100 nL compound, profiling panel (AID 1168); conditions: JC-1 mitochondrial fluorescence, higher = more signal, called active from +8 up or from −8 down; note: test concentration not given here
# [8] = JC-1 mitochondrial signal, unstimulated myeloma cells – cell-based, JC-1 fluorescence, RPMI8226, 24 h, 100 nL compound, profiling panel (AID 1169); conditions: JC-1 mitochondrial potential fluorescence, higher = more signal; note: test concentration not given here
# [9] = JC-1 mitochondrial signal, unstimulated MM1S myeloma – cell-based, JC-1 fluorescence, 24 h, 100 nL compound, profiling panel (AID 1170); conditions: MM1S mitochondrial potential, higher = more signal; note: test concentration not given here
# [10] = resazurin metabolic signal in A549 cells – cell-based, resazurin fluorescence, 24 h, PK04 Diversity Set, profiling panel (AID 1171); conditions: A549 viability, higher = more signal, called active from +8 up or from −8 down; note: test concentration not given here
# [11] = resazurin metabolic signal in HepG2 cells – cell-based, resazurin fluorescence, 24 h, PK04 Diversity Set, profiling panel (AID 1172); conditions: HepG2 viability, higher = more signal; note: test concentration not given here
# [12] = budding yeast growth changes without added modifier – OD600, strain BY4716, 24 h, basal condition, primary screen (AID 1173); conditions: S. cerevisiae BY4716 growth, OD600, 24 h; higher = more signal, called active from +8 up or from −8 down
# [13] = viability profiling in MM1S myeloma cells – cell-based, resazurin fluorescence, basal, 24 h, PK04 Diversity Set, profiling panel (AID 1174); conditions: higher = more signal, called active from +8 up or from −8 down; note: test concentration not given here
# [14] = target: Dihydroorotate dehydrogenase (quinone), mitochondrial (Plasmodium falciparum (isolate 3D7)) (UniProt Q08210); assay: inhibition of P. falciparum DHODH – biochemical, C-terminal His tag, absorbance 600 nm, primary screen (AID 1175); conditions: PfDHODH enzyme, DCIP absorbance 600 nm; higher = more signal, called active from +8 up or from −8 down;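 note: recombinant parasite enzyme with a five histidine tag at its C terminus; test concentration not given here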
# [15] = inhibition of PAO1 biofilm formation – strain PAO1, LB-PBS medium, absorbance 600 nm, primary screen (AID 1176); note: test concentration not given here; conditions: P. aeruginosa PAO1 growth/biofilm, A600, 12 h; higher = more signal
# [16] = growth modulation of vineyard yeast isolate – strain RM11-1a, OD600, basal, 24 h, primary screen (AID 1177);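 note: cultures grown under basal conditions with no added stressor; test concentration not given here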; conditions: S. cerevisiae RM11-1a growth, OD600, 24 h; higher = more signal, called active from +8 up or from −8 down
# [17] = growth of efflux-deficient E. coli DRC39 – strain DRC39, OD650, 24 h, E. coli filamentation inducers, primary screen (AID 1178);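 note: growth measured as culture turbidity by optical density at 650 nm; test concentration not given here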; conditions: E. coli DRC39 acrAB, higher = more signal, called active from +8 up or from −8 down
# [18] = growth of efflux-deficient E. coli DRC39 – strain DRC39, OD650, 48 h, E. coli filamentation inducers, primary screen (AID 1179);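 note: screen aims at cell division blockers that make cells filament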; conditions: E. coli DRC39 delta-acrAB growth, higher = more signal, called active from +8 up or from −8 down
# [19] = viability profiling in RPMI8226 myeloma cells – cell-based, resazurin fluorescence, basal, 24 h, PK04 Diversity Set, profiling panel (AID 1180); conditions: higher = more signal;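 note: RPMI8826 multiple myeloma cell line at 5000 cells per well; test concentration not given here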
# [20] = target: E3 ubiquitin-protein ligase XIAP (Homo sapiens) (UniProt P98170); assay: small molecules binding XIAP protein – biophysical, small-molecule microarray, fluorescence 635 nm, primary screen (AID 1181); conditions: higher = more signal;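 note: score merges 667 nm emission and signal to noise over triplicate slides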
# E3 ubiquitin-protein ligase XIAP (Homo sapiens), sequence (P98170 whole entry, looked up): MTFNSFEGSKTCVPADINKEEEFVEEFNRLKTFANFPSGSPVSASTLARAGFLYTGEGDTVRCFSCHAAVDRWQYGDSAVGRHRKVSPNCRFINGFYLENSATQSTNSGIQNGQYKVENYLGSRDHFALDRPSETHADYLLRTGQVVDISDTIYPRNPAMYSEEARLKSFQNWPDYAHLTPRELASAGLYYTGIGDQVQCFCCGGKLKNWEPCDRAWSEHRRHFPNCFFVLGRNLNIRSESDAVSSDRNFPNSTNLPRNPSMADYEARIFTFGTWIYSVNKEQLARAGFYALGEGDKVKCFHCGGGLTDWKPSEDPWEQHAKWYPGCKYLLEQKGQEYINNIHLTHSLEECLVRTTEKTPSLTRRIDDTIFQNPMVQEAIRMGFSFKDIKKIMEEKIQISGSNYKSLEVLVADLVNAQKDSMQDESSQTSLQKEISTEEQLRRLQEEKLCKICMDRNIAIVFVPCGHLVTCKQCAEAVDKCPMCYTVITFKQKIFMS
# Dihydroorotate dehydrogenase (quinone), mitochondrial (Plasmodium falciparum (isolate 3D7)), sequence (Q08210 whole entry, looked up): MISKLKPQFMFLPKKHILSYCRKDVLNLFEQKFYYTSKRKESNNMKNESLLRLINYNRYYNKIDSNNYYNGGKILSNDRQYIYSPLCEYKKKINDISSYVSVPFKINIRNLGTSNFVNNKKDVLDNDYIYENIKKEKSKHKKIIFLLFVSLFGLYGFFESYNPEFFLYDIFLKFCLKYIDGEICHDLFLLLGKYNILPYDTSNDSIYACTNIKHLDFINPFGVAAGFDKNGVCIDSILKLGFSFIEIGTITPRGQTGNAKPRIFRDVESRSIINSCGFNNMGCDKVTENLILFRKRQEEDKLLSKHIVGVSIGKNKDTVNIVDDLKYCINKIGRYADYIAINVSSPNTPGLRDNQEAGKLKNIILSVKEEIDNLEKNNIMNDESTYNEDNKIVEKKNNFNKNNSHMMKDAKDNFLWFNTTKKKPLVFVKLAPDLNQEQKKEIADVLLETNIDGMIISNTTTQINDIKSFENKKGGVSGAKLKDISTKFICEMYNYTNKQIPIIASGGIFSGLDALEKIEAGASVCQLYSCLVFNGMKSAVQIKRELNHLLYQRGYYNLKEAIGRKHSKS
Structure (SMILES),z-score [1],z-score [2],z-score [3],z-score [4],z-score [5],z-score [6],z-score [7],z-score [8],z-score [9],z-score [10],z-score [11],z-score [12],z-score [13],composite z-score [14],z-score [15],z-score [16],z-score [17],z-score [18],z-score [19],composite z-score [20]
COc1ccc([Si](C)(C)[C@H]2[C@H](CC(=O)N3CCC[C@H]3CO)O[C@@]3(C(=O)N(Cc4ccc(N5C(=O)c6cccc7cccc5c67)cc4)c4ccccc43)[C@@H]2C)cc1,-0.706,0.867,-0.154,-2.87,-4.2,2.16,1.44 (inactive),-1.1,0.28,-1.28 (inactive),-1.83,0.147 (inactive),-1.61 (inactive),-1.84 (inactive),0.189 (inactive),1.02 (inactive),-0.788 (inactive),-0.848 (inactive),-1.16,-0.392
CCCCC(O)C1C=CC2C(=O)N(Cc3ccccc3)C(=O)C2N1n1cnnc1 (stereo not given),-1.15,0.845,-0.189,0.179,-0.458,0.135,-0.942 (inactive),-0.874,-1.26,0.164 (inactive),-1.23,0.0393 (inactive),-0.748 (inactive),0.504 (inactive),0.148 (inactive),-0.601 (inactive),-0.395 (inactive),-0.436 (inactive),-0.409,0.0937
COC(=O)[C@@]1(Cc2ccccc2)[C@H]2c3cc(C(=O)N(C)C)n(Cc4ccc(O)c(OC)c4)c3C[C@H]2CN1C(=O)c1ccccc1,-0.927,1.68,0.0419,-0.494,-1.26,2.19,-0.485 (inactive),-0.671,-1.47,0.349 (inactive),0.563,1.12 (inactive),0.301 (inactive),-2.88 (inactive),1.47 (inactive),0.458 (inactive),-0.846 (inactive),0.202 (inactive),-1.24,0.0422
COCCOC(=O)N1C(=O)[C@@]2(c3cc(C#CCNC(N)=O)ccc31)[C@H](C(N)=O)[C@H]1C(=O)O[C@H](c3ccccc3)[C@H](c3ccccc3)N1[C@@H]2c1ccc(OCCO)cc1,-0.304,-0.867,-0.392,-0.905,0.66,-2.81,0.441 (inactive),-0.634,-0.602,0.452 (inactive),-0.195,0.713 (inactive),-0.508 (inactive),0.506 (inactive),0.995 (inactive),1.62 (inactive),0.152 (inactive),-0.0952 (inactive),-1.09,-0.188
O=C(O)[C@@]1(Cc2ccccc2)COC(c2ccc(OCCCO)cc2)=N1,-0.297,0.139,0.0851,-0.108,0.21,-0.519,-0.0997 (inactive),0.478,0.0336,0.542 (inactive),0.0838,1.02 (inactive),0.296 (inactive),1.75 (inactive),0.274 (inactive),1.4 (inactive),1.58 (inactive),0.466 (inactive),0.318,0.33
COC(=O)[C@@]1(Cc2ccc(OC)cc2)[C@H]2c3cc(C(=O)N(C)C)n(CCF)c3C[C@H]2CN1C(=O)c1ccccc1,-0.444,-0.228,-0.0897,0.841,-0.111,1.49,0.454 (inactive),-0.339,-1.55,-0.391 (inactive),0.586,2 (inactive),-0.386 (inactive),0.343 (inactive),-0.278 (inactive),0.177 (inactive),0.471 (inactive),-0.143 (inactive),-0.102,-0.0592
CC1CC/C=C\[C@H]2OC34C=CCN(Cc5ccccc5)C(=O)[C@H]3N(CCO)C(=O)[C@@H]4C2C(=O)O1 (stereo not given in full),-0.106,1.1,0.337,1.47,-0.105,0.0673,0.488 (inactive),-0.657,2.1,-0.783 (inactive),-0.811,-0.73 (inactive),0.32 (inactive),0.622 (inactive),-0.758 (inactive),0.606 (inactive),0.98 (inactive),0.566 (inactive),0.301,-0.147
C=CC[C@]1(C(=O)NCC(O)CO)N=C(c2ccc(OCCCO)cc2)O[C@H]1c1ccccc1N=[N+]=[N-] (stereo not given in full),-0.402,0.864,-0.735,-1.16,0.736,-0.285,0.13 (inactive),-0.49,0.857,0.702 (inactive),0.662,-0.746 (inactive),-0.302 (inactive),1.13 (inactive),0.755 (inactive),0.329 (inactive),0.769 (inactive),-0.579 (inactive),0.245,-0.106
O=C1O[C@@H](c2ccccc2)[C@@H](c2ccccc2)N2[C@@H](c3ccc(O)cc3)[C@]3(C(=O)Nc4ccc(C#CC5(O)CCCCCC5)cc43)[C@@H](C(=O)N3CCN(c4ncccn4)CC3)[C@H]12,-0.415,0.292,-0.458,-0.0835,-0.813,-0.512,-0.68 (inactive),-1.05,-0.203,0.533 (inactive),1.63,-0.271 (inactive),0.0176 (inactive),-1.08 (inactive),-0.641 (inactive),0.642 (inactive),0.614 (inactive),0.11 (inactive),1.1,-0.127
O=C1O[C@H](c2ccccc2)[C@H](c2ccccc2)N2[C@H]1[C@@H](C(=O)N1CCCCCCC1)[C@]1(C(=O)Nc3ccccc31)[C@H]2c1ccc(O)cc1,0.416,0.759,0.757,-1.81,-2.71,-1.65,0.123 (inactive),-0.536,0.385,-1.52 (inactive),-0.642,-0.147 (inactive),-2.64 (inactive),0.64 (inactive),0.995 (inactive),0.767 (inactive),-0.328 (inactive),-0.128 (inactive),-2.73,2.57
CCCc1cc2c(n1Cc1ccc(OC)cc1)C(C)C1CN(C(=O)c3ccccc3)C(C)(C(=O)OC)C21 (stereo not given),-0.923,0.431,-0.815,-2.74,-4.66,2.08,-1.82 (inactive),-0.157,-1.61,-0.535 (inactive),-1.34,1.08 (inactive),-1.69 (inactive),-0.118 (inactive),1.21 (inactive),0.864 (inactive),-1.09 (inactive),-0.395 (inactive),-1.7,0.493
Cc1ccc(S[C@]2(C(=O)NCc3ccccc3)CC(=O)N(C3Cc4ccccc4C3)[C@@H]2c2ccc(CO)cc2I)cc1,1.38,-0.196,1.54,-2.33,-1.52,0.353,0.698 (inactive),-0.686,-0.972,-0.862 (inactive),-0.0974,-2.95 (inactive),-2.61 (inactive),-1.29 (inactive),0.761 (inactive),-2.63 (inactive),0.964 (inactive),1.52 (inactive),-1.89,-0.315
[N-]=[N+]=NCc1ccccc1C[C@]1(C(=O)NCCN2CCOCC2)N=C(c2ccc(OCCCO)cc2)O[C@H]1c1ccccc1,0.112,0.117,-0.493,-0.338,-1.06,0.871,0.469 (inactive),-0.636,-0.54,1.29 (inactive),0.383,-2 (inactive),-0.0784 (inactive),-0.603 (inactive),0.193 (inactive),-0.65 (inactive),1.24 (inactive),0.535 (inactive),0.166,0.131
C[C@@H]1ON(c2ccccc2)[C@H](c2ccccc2)[C@H]1C(=O)N1C(=O)OC[C@H]1Cc1ccccc1,-0.245,0.701,-0.0596,-1.4,-0.0681,1.38,0.00493 (inactive),-0.137,-0.645,1.38 (inactive),1.07,0.534 (inactive),0.962 (inactive),-0.255 (inactive),0.0238 (inactive),1.39 (inactive),0.884 (inactive),0.934 (inactive),0.852,-0.1
[N-]=[N+]=NCc1ccccc1[C@H]1OC(c2ccc(OCCCO)cc2)=N[C@@]1(Cc1ccccc1)C(N)=O,0.267,0.514,1.63,-0.0987,0.317,1.19,0.593 (inactive),-0.418,-1.01,1.16 (inactive),1.16,-3.32 (inactive),-0.0284 (inactive),-0.174 (inactive),-0.195 (inactive),1.01 (inactive),0.961 (inactive),0.195 (inactive),-0.373,-0.124
COCCOC(=O)N1C(=O)[C@@]2(c3cc(C#CCC(C(=O)OC)C(=O)OC)ccc31)[C@H](c1ccc(OCCO)cc1)N1[C@H](c3ccccc3)[C@H](c3ccccc3)OC(=O)[C@H]1[C@@H]2C(N)=O,0.462,0.433,0.322,-2.51,-2.67,-0.0777,1.3 (inactive),-0.72,-0.0535,1.18 (inactive),0.331,1.87 (inactive),-0.22 (inactive),-1.15 (inactive),2.32 (inactive),2.34 (inactive),-0.102 (inactive),-0.554 (inactive),-0.112,0.049
Cc1ccc(S[C@]2(C(=O)NCCN3CCOCC3)CC(=O)N(C3Cc4ccccc4C3)[C@@H]2c2ccc(CO)cc2)cc1,-0.215,-0.143,-0.619,-0.0655,0.0047,0.699,0.242 (inactive),0.794,-0.0188,0.665 (inactive),-0.211,0.884 (inactive),-0.209 (inactive),0.408 (inactive),0.0435 (inactive),0.948 (inactive),0.435 (inactive),0.337 (inactive),-0.109,-0.0282
